Results published in PubChem BioAssay.
The source made the active and inactive calls. Unless noted, the rule behind the calls is not given here.

What was measured:
[1] = compounds binding Alexa647 anti-His antibody – biochemical, small-molecule microarray, 635 nm fluorescence, artefact control for SMM control protein annotation, primary screen (AID 1128); settings: higher = more signal;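 note: score merges feature fluorescence with signal-to-noise for each printed compound spot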
[2] = tested on: Human papillomavirus type 1a E7 protein (residues 1-88); test: HPV1a E7 small-molecule binders, primary screen, biochemical, small-molecule microarray, residues 1-88, 635 nm (AID 1129); settings: small-molecule microarray binding, fluorescence 635 nm; higher = more signal
[3] = target: Focal adhesion kinase 1 (Homo sapiens) (UniProt Q05397); test: PTK2 protein binding on printed compound slides – biochemical, small-molecule microarray, 635/667 nm fluorescence, BSA, DTT, primary screen (AID 1130); settings: 635 nm fluorescence, higher = more signal;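 note: composite of spot emission at 667 nm and signal to noise over triplicate slides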
Chain of Focal adhesion kinase 1 (Homo sapiens) (Q05397 whole entry, looked up): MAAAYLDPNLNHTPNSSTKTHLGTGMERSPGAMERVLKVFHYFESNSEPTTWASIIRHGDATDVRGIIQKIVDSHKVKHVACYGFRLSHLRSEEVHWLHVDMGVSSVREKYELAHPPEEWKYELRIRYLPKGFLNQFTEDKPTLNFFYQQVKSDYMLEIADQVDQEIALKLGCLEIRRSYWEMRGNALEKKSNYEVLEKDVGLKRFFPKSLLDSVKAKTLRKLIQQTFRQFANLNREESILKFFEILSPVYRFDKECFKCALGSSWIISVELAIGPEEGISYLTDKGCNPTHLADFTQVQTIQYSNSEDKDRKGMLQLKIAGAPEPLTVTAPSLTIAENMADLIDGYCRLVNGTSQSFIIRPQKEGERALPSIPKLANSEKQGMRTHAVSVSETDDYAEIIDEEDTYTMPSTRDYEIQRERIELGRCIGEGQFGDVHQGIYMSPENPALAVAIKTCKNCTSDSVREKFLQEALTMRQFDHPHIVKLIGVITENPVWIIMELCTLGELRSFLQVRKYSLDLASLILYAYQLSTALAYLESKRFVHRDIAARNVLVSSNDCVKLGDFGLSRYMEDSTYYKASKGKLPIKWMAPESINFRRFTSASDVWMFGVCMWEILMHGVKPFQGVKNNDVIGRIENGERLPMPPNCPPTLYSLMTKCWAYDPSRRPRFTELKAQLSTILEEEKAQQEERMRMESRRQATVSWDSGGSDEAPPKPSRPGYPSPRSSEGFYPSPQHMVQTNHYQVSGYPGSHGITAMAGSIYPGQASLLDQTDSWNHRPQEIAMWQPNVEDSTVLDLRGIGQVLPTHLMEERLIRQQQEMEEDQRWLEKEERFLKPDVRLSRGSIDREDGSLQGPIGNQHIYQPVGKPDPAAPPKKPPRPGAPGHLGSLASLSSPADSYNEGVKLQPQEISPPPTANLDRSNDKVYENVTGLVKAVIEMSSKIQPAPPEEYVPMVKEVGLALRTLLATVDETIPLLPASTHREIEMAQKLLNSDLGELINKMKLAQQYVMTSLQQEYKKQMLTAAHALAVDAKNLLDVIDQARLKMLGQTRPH

[4] = tested on: Fibrinogen (Alexa647-labelled); test: Alexa647-fibrinogen binding to printed small molecules – biochemical, small-molecule microarray, 635/667 nm fluorescence, artefact control for SMM control-protein annotation, profiling panel (AID 1131); settings: fibrinogen-A647 binding fluorescence, higher = more signal;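 note: z-score merges 667 nm fluorescence with per-spot signal-to-noise over triplicate slides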
[5] = target: Follistatin (Homo sapiens) (UniProt P19883); test: FST protein binding to printed compounds – biochemical, small-molecule microarray, 635/667 nm fluorescence, primary screen (AID 1132); settings: 635 nm fluorescence, higher = more signal
Chain of Follistatin (Homo sapiens) (P19883 whole entry, looked up): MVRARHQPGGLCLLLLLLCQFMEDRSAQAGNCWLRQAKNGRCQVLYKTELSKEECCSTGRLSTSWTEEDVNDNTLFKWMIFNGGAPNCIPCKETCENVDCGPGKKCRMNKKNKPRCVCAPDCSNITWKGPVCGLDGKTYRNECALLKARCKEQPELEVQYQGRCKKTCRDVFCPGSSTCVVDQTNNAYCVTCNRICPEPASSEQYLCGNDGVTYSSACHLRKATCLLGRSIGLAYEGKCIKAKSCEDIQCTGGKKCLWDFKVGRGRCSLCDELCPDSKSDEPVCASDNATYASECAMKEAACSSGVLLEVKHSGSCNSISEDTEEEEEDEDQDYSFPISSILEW

[6] = target: Fibroblast growth factor 2 (Homo sapiens) (UniProt P09038); test: basic fibroblast growth factor binding to printed compounds – biochemical, small-molecule microarray, 635/667 nm fluorescence, primary screen (AID 1133); settings: FGF2, fluorescence 635/667, higher = more signal
Chain of Fibroblast growth factor 2 (Homo sapiens) (P09038 whole entry, looked up): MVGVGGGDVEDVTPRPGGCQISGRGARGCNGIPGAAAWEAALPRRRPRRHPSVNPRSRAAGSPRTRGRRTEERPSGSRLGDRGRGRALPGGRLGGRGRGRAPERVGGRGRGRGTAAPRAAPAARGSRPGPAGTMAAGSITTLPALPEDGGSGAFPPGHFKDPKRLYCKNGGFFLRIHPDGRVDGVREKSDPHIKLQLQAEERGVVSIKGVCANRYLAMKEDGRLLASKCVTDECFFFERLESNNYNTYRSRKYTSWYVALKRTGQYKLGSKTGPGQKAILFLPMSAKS

[7] = JC-1 mitochondrial potential readout, lung cancer cells – cell-based, A549, JC-1 fluorescence, basal, 24 h, 100 nL, profiling panel (AID 1138); settings: higher = more signal;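 note: A549 lung adenocarcinoma cells under basal conditions with no added stimulus; test concentration not given here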
Lefty1 = Lefty1 protein binding to printed compounds – biochemical, small-molecule microarray, 635/667 nm fluorescence, primary screen (AID 1139); settings: fluorescence 635/667, higher = more signal
[8] = tested on: wheat germ agglutinin (Triticum aestivum), Alexa647-labelled; test: Alexa647-WGA lectin binding to printed small molecules – biochemical, small-molecule microarray, 635/667 nm fluorescence, artefact control for SMM control-protein annotation, profiling panel (AID 1140); settings: WGA-A647 binding, 635 nm fluorescence, higher = more signal;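 note: score merges 667 nm feature emission with signal to noise over triplicate slides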
[9] = target: Luciferin 4-monooxygenase (Photinus pyralis) (UniProt P08659); test: inhibition of purified Photinus pyralis luciferase – biochemical, luminescence, purified enzyme, 2006 set, primary screen (AID 1141); settings: purified firefly luciferase, SteadyGlo luminescence, 30 min; higher = more signal, called active from +8 up or from −8 down;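 note: cell-free assay with purified firefly luciferase at 100 ng per well in PBS; test concentration not given here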
Chain of Luciferin 4-monooxygenase (Photinus pyralis) (P08659 whole entry, looked up): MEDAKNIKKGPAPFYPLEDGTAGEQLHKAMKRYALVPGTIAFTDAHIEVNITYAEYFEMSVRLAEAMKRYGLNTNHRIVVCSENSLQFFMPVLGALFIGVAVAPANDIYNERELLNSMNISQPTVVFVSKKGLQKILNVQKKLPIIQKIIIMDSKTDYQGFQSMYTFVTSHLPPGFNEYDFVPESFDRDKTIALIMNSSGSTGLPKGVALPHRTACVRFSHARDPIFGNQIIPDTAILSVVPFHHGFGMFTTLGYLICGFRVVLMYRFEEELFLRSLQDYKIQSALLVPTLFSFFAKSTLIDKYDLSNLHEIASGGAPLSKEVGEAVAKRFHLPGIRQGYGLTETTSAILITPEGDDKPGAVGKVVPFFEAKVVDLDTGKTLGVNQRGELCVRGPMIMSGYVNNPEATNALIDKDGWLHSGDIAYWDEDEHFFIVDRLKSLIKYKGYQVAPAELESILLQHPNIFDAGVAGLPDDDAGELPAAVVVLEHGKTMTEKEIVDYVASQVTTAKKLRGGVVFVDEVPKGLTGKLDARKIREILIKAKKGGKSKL

[10] = tested on: Wnt5a (protein binding on small-molecule microarray); test: small molecules binding Wnt5a protein – biophysical, small-molecule microarray, 635/667 nm fluorescence, primary screen (AID 1142); settings: 635 nm fluorescence, higher = more signal;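 note: fluorescence read at 667 nm with signal to noise per printed feature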
[11] = ATP-based viability of Huh7 replicon cells – cell-based, CellTiter-Glo luminescence, basal, 48 h, cytotoxicity control for HCV replication inhibitor project, primary screen (AID 1143); settings: higher = more signal, called active from +8 up or from −8 down;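 note: Huh7 hepatoma cells carrying a hepatitis C replication reporter with no stimulus; test concentration not given here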
[12] = Pseudomonas biofilm growth suppression – PAO1 strain, BacTiter-Glo luminescence, LB-PBS, primary screen (AID 1144); settings: P. aeruginosa PAO1 biofilm, 12 h, higher = more signal
[13] = basal CRE-LacZ reporter activity in PC12 – cell-based, unstimulated, primary screen (AID 1145); settings: no forskolin, luminescence, 4.5 h, higher = more signal, called active from +8 up or from −8 down
[14] = forskolin-driven CRE-LacZ activity in PC12 – cell-based, CRE-LacZ reporter, forskolin-stimulated, primary screen (AID 1146); settings: luminescence, 4.5 h, higher = more signal, called active from +8 up or from −8 down;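 note: PC12 cells with 6xCRE LacZ reporter stimulated by forskolin 10 µM; beta-galactosidase reporter signal reflecting CREB driven transcription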
[15] = target: Streptavidin (Streptomyces avidinii) (UniProt P22629); test: compounds binding control protein streptavidin – biophysical, small-molecule microarray, 635/667 nm fluorescence, artefact control for SMM compound annotation, primary screen (AID 1147); settings: higher = more signal;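 note: signal reflects streptavidin binding to arrayed compounds as a control protein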
Chain of Streptavidin (Streptomyces avidinii) (P22629 whole entry, looked up): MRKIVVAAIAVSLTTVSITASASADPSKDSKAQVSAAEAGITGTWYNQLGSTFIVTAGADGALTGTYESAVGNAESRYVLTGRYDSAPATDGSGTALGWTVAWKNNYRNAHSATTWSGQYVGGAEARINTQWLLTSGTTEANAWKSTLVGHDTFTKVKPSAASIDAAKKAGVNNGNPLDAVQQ

[16] = probe aInhba binding on compound microarray – biochemical, small-molecule microarray, 635/667 nm fluorescence, primary screen (AID 1148); settings: higher = more signal;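 note: score merges 667nm spot fluorescence with signal-to-noise for antibody binding to printed compounds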
Torsin-1A (Homo sapiens) [17] = target: Torsin-1A (Homo sapiens) (UniProt O14656); test: TOR1A wild-type binding on microarray – cell lysate, small-molecule microarray, lysate, 635/667 nm, primary screen (AID 1149); settings: COS7 hTOR1A-WT lysate, 635 nm fluorescence, higher = more signal
Chain of Torsin-1A (Homo sapiens) (O14656 whole entry, looked up): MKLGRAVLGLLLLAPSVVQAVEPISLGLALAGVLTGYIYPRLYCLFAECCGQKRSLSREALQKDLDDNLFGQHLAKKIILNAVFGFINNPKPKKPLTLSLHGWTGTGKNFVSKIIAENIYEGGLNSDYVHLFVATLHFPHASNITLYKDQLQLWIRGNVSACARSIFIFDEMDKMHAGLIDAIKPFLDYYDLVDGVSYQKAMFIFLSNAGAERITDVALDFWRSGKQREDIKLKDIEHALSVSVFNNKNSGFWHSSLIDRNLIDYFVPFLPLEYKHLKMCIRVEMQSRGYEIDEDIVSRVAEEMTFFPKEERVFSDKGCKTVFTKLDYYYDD

Torsin-1A (Homo sapiens) [18] = target: Torsin-1A (Homo sapiens) (UniProt O14656); test: torsin A mutant lysate binding on microarrays – cell lysate, small-molecule microarray, COS7 lysate, 635/667 nm fluorescence, primary screen (AID 1150); settings: COS7 hTOR1A mutant lysate, 635 nm fluorescence, higher = more signal;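 note: score pools 667 nm emission and signal to noise measuring lysate protein binding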
[19] = tested on: Sonic hedgehog protein (Shh); test: Sonic hedgehog microarray binding compounds – biochemical, small-molecule microarray, 635/667 nm fluorescence, primary screen (AID 1151); settings: 635 nm fluorescence, higher = more signal;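 note: Shh protein binding to compounds spotted on small-molecule microarray slides; score combines spot fluorescence intensity with signal-to-noise across triplicate slides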

Row | SMILES | composite z-score [1] | composite z-score [2] | composite z-score [3] | composite z-score [4] | composite z-score [5] | composite z-score [6] | z-score [7] | composite z-score (Lefty1) | composite z-score [8] | z-score [9] | composite z-score [10] | z-score [11] | z-score [12] | z-score [13] | z-score [14] | composite z-score [15] | composite z-score [16] | composite z-score (Torsin-1A (Homo sapiens) [17]) | composite z-score (Torsin-1A (Homo sapiens) [18]) | composite z-score [19]
1 | CN(C)C(=O)[C@@]1(CCC(=O)OC(C)(C)C)N=C(c2ccc(OCCCO)cc2)O[C@H]1c1ccccc1N=[N+]=[N-] | 0.546 | 1.32 | 0.162 | 1.04 | 1.45 | 1.58 | 1.15 | 0.722 | 1.01 | -7.12 (inactive) | 1.46 | -1.84 (inactive) | -0.0215 (inactive) | 1.31 (inactive) | -1.33 (inactive) | 1.6 | 0.277 | 1.76 | 2.25 | 0.18
2 | COC(=O)[C@@]1(Cc2ccccc2)[C@H]2c3cc(C(=O)N4CCCC4)n(Cc4ccccc4)c3C[C@H]2CN1C(=O)c1ccccc1 | 0.673 | 1.24 | 0.756 | 0.524 | 0.841 | -0.407 | 0.339 | 0.272 | 0.893 | 0.886 (inactive) | 0.651 | -3.2 (inactive) | -0.402 (inactive) | 1.74 (inactive) | -0.0064 (inactive) | 0.589 | 0.53 | -0.112 | -0.0741 | -0.606
3 | O=C1O[C@H](c2ccccc2)[C@H](c2ccccc2)N2[C@H]1[C@@H](C(=O)N1CCCCCCC1)[C@]1(C(=O)Nc3ccccc31)[C@H]2c1ccc(O)cc1 | 3.64 | 1.34 | 3.9 | 0.514 | 1.55 | 1.54 | 0.0754 | 1.85 | 1.77 | -0.809 (inactive) | 2.61 | -1.21 (inactive) | 0.387 (inactive) | -0.0566 (inactive) | -0.599 (inactive) | 4.14 | 2.28 | 3.49 | 3.61 | 1.55
4 | CCCC[C@H]1OB(O)C[C@H]2C1=C(COc1ccccc1)Cn1c(=O)n(-c3ccccc3)c(=O)n12 | 0.458 | 0.711 | -0.0229 | 0.333 | 1.1 | 0.302 | -0.0843 | 0.976 | 0.09 | -0.25 (inactive) | 0.0561 | -0.363 (inactive) | -0.127 (inactive) | -0.141 (inactive) | 0.402 (inactive) | 0.0395 | -0.104 | 0.418 | 0.5 | 1.64
5 | Cc1ccc(S[C@]2(C(=O)NCC(C)C)CC(=O)N(C3CCCCC3)[C@@H]2c2ccc(CO)cc2I)cc1 | 0.464 | 1.17 | 0.558 | 0.166 | 0.0905 | -0.284 | 1.28 | 0.0839 | 0.752 | 1.22 (inactive) | 0.249 | -4.87 (inactive) | -0.88 (inactive) | -0.619 (inactive) | 0.413 (inactive) | 0.411 | -0.0259 | 0.314 | 0.289 | 0.104
6 | O=C1C2C=CC(C(O)c3ccccn3)N(Nc3ccccc3)C2C(=O)N1c1ccccc1 (stereo not given) | 0.0213 | 0.0731 | 0.478 | 0.339 | 0.0784 | -0.424 | 0.327 | 0.144 | 1.14 | -1.08 (inactive) | -0.234 | 0.915 (inactive) | -0.574 (inactive) | 1.02 (inactive) | 0.497 (inactive) | -0.065 | 0.0013 | -0.265 | -0.382 | -0.367
7 | [N-]=[N+]=Nc1ccccc1C[C@]1(C(=O)NCCN2CCOCC2)N=C(c2ccc(OCCCO)cc2)O[C@H]1c1ccccc1N=[N+]=[N-] | 1.55 | 1.24 | -0.0277 | 0.94 | 1.39 | 1.65 | 2.42 | 0.499 | 0.687 | -5.36 (inactive) | 0.682 | -3.68 (inactive) | -0.933 (inactive) | 0.573 (inactive) | -1.29 (inactive) | 0.678 | 0.726 | 0.818 | 0.954 | 0.926
8 | CCCCC(=C=CC[C@H](O)c1cccc(OCCO)c1)C[C@H](O)COCc1ccccc1 | -0.178 | 0.101 | 0.105 | -0.606 | 0.0306 | -0.473 | 0.396 | 0.743 | 0.435 | -0.352 (inactive) | -0.122 | -1.33 (inactive) | -0.295 (inactive) | 3.54 (inactive) | 1.04 (inactive) | 0.206 | -0.101 | 0.139 | 0.0056 | 0.508
9 | COc1ccc([Si](C)(C)[C@@H]2[C@@H](CC(=O)N(CCO)Cc3ccccc3)O[C@]3(C(=O)N(Cc4ccc(N5CCOC5=O)cc4)c4ccccc43)[C@H]2C)cc1 | 1.56 | 0.595 | 0.294 | 0.631 | 1.17 | 1.05 | -0.147 | 1.48 | 0.415 | -0.356 (inactive) | 0.0838 | -5.01 (inactive) | 0.0675 (inactive) | 7.59 (inactive) | 0.331 (inactive) | 0.601 | 0.027 | 0.436 | 0.0783 | 1.95
10 | COCCCNC(=O)[C@]1(Cc2ccccc2CN=[N+]=[N-])N=C(c2ccc(OCCCO)cc2)O[C@@H]1c1ccccc1CN=[N+]=[N-] | 2.28 | 1.2 | 0.11 | 0.954 | 0.701 | 0.244 | 1.28 | -0.449 | 1.02 | -0.107 (inactive) | 0.471 | -4.04 (inactive) | 1.06 (inactive) | 0.969 (inactive) | -1.02 (inactive) | 1.23 | 0.648 | 0.883 | 0.721 | -0.256
